Screen size: about 310,000 compounds; about 14,000 (4.5%) showed an effect of 50% or more. Effects have a minus sign here. Many of the other results were omitted from the sample, so strong results are more common in it than they were.
Each molecule was assayed against human ether-à-go-go-related gene (hERG) potassium channel (human, UniProt Q12809) (assay: primary screen, population patch clamp on CHO cells stably expressing hERG; higher = less effect of the substance).
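Further: peak tail current of the secondary pulse compared with the same well before compound.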

Chain of human ether-à-go-go-related gene (hERG) potassium channel (Q12809 whole entry, looked up): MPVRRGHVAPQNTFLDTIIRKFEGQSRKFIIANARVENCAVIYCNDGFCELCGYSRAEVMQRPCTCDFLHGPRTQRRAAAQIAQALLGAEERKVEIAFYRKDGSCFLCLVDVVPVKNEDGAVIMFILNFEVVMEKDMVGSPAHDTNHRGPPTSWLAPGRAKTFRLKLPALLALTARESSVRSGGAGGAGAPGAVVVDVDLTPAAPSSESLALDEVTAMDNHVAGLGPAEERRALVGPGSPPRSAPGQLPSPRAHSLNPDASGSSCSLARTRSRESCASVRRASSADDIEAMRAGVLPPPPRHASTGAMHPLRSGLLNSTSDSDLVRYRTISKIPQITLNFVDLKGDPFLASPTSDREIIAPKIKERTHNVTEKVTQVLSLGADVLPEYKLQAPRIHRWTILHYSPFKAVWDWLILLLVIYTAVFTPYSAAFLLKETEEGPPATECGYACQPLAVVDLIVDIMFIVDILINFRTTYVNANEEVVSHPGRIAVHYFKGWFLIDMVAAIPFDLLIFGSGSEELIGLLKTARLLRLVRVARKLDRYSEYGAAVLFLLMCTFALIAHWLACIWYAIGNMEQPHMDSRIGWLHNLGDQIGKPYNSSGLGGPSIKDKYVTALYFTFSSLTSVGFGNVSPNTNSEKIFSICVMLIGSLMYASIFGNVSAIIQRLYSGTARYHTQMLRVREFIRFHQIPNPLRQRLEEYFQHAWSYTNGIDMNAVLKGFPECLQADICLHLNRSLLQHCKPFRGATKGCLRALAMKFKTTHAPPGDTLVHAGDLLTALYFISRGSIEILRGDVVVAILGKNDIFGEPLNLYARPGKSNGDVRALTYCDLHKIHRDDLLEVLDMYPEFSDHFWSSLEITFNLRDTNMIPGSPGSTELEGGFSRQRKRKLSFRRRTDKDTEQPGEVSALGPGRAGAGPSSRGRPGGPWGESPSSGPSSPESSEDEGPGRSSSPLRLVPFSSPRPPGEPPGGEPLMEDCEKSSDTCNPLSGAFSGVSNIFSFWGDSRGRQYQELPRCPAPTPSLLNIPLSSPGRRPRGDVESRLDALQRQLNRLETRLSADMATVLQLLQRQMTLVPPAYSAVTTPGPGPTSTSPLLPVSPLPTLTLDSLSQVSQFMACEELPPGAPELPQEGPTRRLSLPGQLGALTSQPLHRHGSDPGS

SMILES	hERG current change (%, negative = inhibition) at 10uM [%]
O=C(Nc1ccc(CN2CCOCC2)cc1)c1cc2ccccc2o1	-50.2
O=C(C1=C[C@H](c2ccc3c(c2)OCO3)C[C@H](OCCCCO)O1)N1CCOCC1	-1.14
CC(=O)c1ccc(N2C(=NC(=O)C3CCCO3)SC3CS(=O)(=O)CC32)cc1 (stereo not drawn)	-39.7
Cc1cc(C)nc(-n2nc(C)c(Sc3ccc(F)cc3)c2N)n1	-61.7
COC(=O)C(NC(=O)c1ccc(Cl)cc1)(Nc1nc(C)cs1)C(F)(F)F (stereo not drawn)	-8.63
Cc1ccc(-c2cc(-c3cccs3)[nH]n2)c(O)c1	1.75
Cc1ccc2c(c1)C(c1ccccc1)N(C(=O)c1ccc(F)cc1)CC(=O)N2 (stereo not drawn)	-6.99
O=C(COc1ccc(F)cc1)Nc1c(C(=O)N2CCC(N3CCCCC3)CC2)oc2ccccc12	-81.1
COc1ccc(NC(=O)CN(C)C(=O)c2ccc(N3CCCCCC3)c([N+](=O)[O-])c2)cc1	-51.6
CCN(CC)S(=O)(=O)c1cccc(-c2nnc(SCc3nnc(-c4cccs4)o3)n2N)c1	-44.3
Cc1ccc(-c2noc(CSc3nnc(-c4ccncc4)n3-c3ccc(F)cc3)n2)cc1	-10.3
Nc1ccc2nc(SCC(=O)c3ccccc3)sc2c1	9.11
CCC[N+](C)(C)C(C)C(OC(C)=O)c1ccccc1.[I-] (stereo not drawn)	15.5
Cc1ccccc1CN1CCN(Cc2ccccc2)CC1.O=C(O)C(=O)O	-7.72
Cc1ccc(S(=O)(=O)N2CCN(C(=O)CCC(=O)NCc3ccc(F)cc3)CC2)cc1	-24
COc1ccccc1N1CCN(Cc2cn[nH]c2-c2ccc(F)cc2)CC1	-55.3
Cc1nc(CN2CCN(Cc3nc(C(c4ccccc4)c4ccccc4)no3)CC2)cs1	-45.5
N#CCCn1cc(C(=O)O)c(-c2cc3ccccc3o2)n1	24.6
CCCCCCC1CC(CCC(=O)Nc2ccc([N+](=O)[O-])cc2)C(=O)O1 (stereo not drawn)	3.95
Cc1nc(NCCN2CCOCC2)c2oc3ccccc3c2n1.Cl	-31.5
COc1ccc(C(=O)NC2CCN(Cc3c(F)cccc3Cl)CC2)cc1OC	-1.46
C/C(CC(=O)Nc1cccc2c1CCCC2)=N\NC(=O)c1cccc2ccccc12	-7.31
CC(C)C(=O)N1CCN(c2ccc([N+](=O)[O-])cc2Cl)CC1	-30.9
Cc1ccc(CNc2ccc3c(c2)ncn3C(C)C)cc1	-78.3

SMILES	hERG current change (%, negative = inhibition) at 10uM [%]
O=C(CNC(=O)c1cccc(Br)c1)N/N=C/c1cccnc1	-14
CN(CC(=O)Nc1ccccc1Cl)C(=O)CSc1nnc(-c2ccco2)o1	-7.79
CCOc1ccc(S(=O)(=O)NC(Cc2cnc[nH]2)C(=O)O)cc1 (stereo not drawn)	18.5
O=C(CSc1nnc(-c2ccncc2)n1Cc1ccco1)Nc1ccccc1F	-20.4
CC(=O)c1ccc(NC(=O)C2CC2c2ccccc2)cc1 (stereo not drawn)	3.25
CC(C)N1CCN(Cc2ccc(OCc3ccccc3)cc2)CC1CCO (stereo not drawn)	-51.6
CN(C)CCNc1oc(-c2ccccc2Cl)nc1S(=O)(=O)c1ccccc1	-35.7
C=CCn1c(SCC(=O)NCc2ccc3c(c2)OCO3)nnc1-c1cccnc1	-0.64
COc1cc(Cl)c(C)cc1NC(=O)CSc1nnc(-c2ccccn2)n1Cc1ccco1	-29.5
CC(Sc1nnc2ccccn12)C(=O)Nc1ccc(Cl)cn1 (stereo not drawn)	-1.5
Cc1cccc(NC(=O)CC2c3ccccc3Oc3ccccc32)c1	18
O=c1cc(O)c(-c2cccc(C(F)(F)F)c2)c(Cl)[nH]1	22.5
CCOCCn1c(CN2CCN(C)CC2)nc2c1c(=O)n(C)c(=O)n2C	3.97
COC(=O)c1nn(-c2ccc(OC)cc2)c(=O)cc1NN	26.7
CCN1C(=O)CC(N2CCN(c3ccc(C(=O)c4ccncc4)cc3)CC2)C1=O (stereo not drawn)	-12.3
CC(C)=C1C2CCC1C1C(=O)N(NC(=O)c3ccco3)C(=O)C21 (stereo not drawn)	-4.72
Fc1ccc(-c2csc(N3CCSCC3)n2)cc1	17.6
COc1ccc(Cl)cc1NC(=S)NCCc1ccc(S(N)(=O)=O)cc1	5.52
CN(C)c1ccc(CNn2cnnc2SCc2ccc(F)cc2)cc1	-9.48
CC(C)CNC(=S)N(CCN(C)C)Cc1cc2cc3c(cc2[nH]c1=O)OCO3	0.354
O=C(O)c1cc2c(ccc3ccccc32)o1	4.33
CN1C(=O)C(=Cc2ccc(-c3cccc(Cl)c3)o2)C(=O)N(C)C1=O	10.2
Cc1nn(Cc2ccc(C(=O)N3N=C(C(F)F)CC3(O)C(F)F)o2)c(C)c1[N+](=O)[O-] (stereo not drawn)	-37.3
COc1cccc(/C=N/NC(=O)c2[nH]c(C)c(C(=O)N/N=C/c3cccc(OC)c3O)c2C)c1O	11.7

SMILES	hERG current change (%, negative = inhibition) at 10uM [%]
COCCNC(=O)C(c1cccs1)N(CCc1ccccc1)C(=O)Cn1nnc2ccccc21 (stereo not drawn)	6.51
O=C(NCCN1CCN(c2ccccc2)CC1)c1cccc(Br)c1	-60.2
CCOC(=O)C1CCC(CNCc2ccc(Cl)cc2)CC1 (stereo not drawn)	-69.2
CCOCc1nnc(NC(=O)CSc2ccc(C)cc2)s1	6.61
COc1ccc(C2C3=C(CC(C)(C)CC3=O)N(CC(=O)O)C3=C2C(=O)CC(C)(C)C3)cc1OC	2.83
CCN(C(=O)c1nn(-c2ccc(OC)cc2)c(=O)c2c1c1ccccc1n2C)c1ccc(OC)cc1	18.3
Fc1ccc2nc3c(nc2c1)CCCC3	15.3
COc1ccc([C@H]2CC(=O)C=C(c3cccc(OC)c3)C2)cc1	-82.1
CN1CCC(N(C)c2nc(-c3ccccc3)nc3ccccc23)CC1	-70.4
COc1ccc(C2Oc3ccccc3C3=C2C(c2cccs2)n2ncnc2N3)cc1 (stereo not drawn)	-52.1
O=C(c1cccc(Br)c1)N1CCN(C(=O)c2cccc(Br)c2)CC1	-28.5
CCOc1ccc(NC(=O)CSCC(=O)O)cc1	1.8
OCCCc1nc2ccccc2n1CCCCOc1ccccc1	-57.2
CC(C)CSc1oc(-c2ccco2)nc1S(=O)(=O)c1ccccc1	-19.7
CCOC(=O)Cn1c(CN2CCOCC2)nc2c1c(=O)[nH]c(=O)n2C	7.2
CN1C(C(=O)NCc2cccc(Br)c2)CC2Cn3c(nc4cc5ccccc5cc43)C21 (stereo not drawn)	-62
COC(=O)CCc1sc(NC2CCCCC2)nc1-c1ccc(OC)cc1	8.55
Oc1ccccc1/C=N/N1CCCCC1	6.81
c1cncc(CNc2nc(-c3cccnc3)nc3ccccc23)c1	-25.3
c1cncc(-c2nc(N3CCCCCC3)c3ccccc3n2)c1	-92.9
CCc1noc(C)c1C(=O)N1CCN(S(=O)(=O)c2cccs2)CC1	-23.5
CC(=O)N1CCN(c2ccnc3cc(Cl)ccc23)CC1	-50.4
CN1CCc2nc(NC(=O)COc3ccc(C#N)cc3)sc2C1	-7.85
CCOC(=O)N1CCN(C(=O)C2CCN(S(=O)(=O)c3c(C)cc(C)cc3C)CC2)CC1	-22.9

SMILES	hERG current change (%, negative = inhibition) at 10uM [%]
Cn1nc([N+](=O)[O-])nc1Sc1cccc2cccnc12	13.9
Cc1ccccc1N=C/C=C1\N(C)c2ccccc2C1(C)C	-70.7
O=C(CCNC(=O)N1CCn2c1nc1ccccc12)NCc1ccc(F)cc1	-6.29
Cc1cccc(N(Cc2ccccc2)C(=O)c2cc(S(=O)(=O)N3CCOCC3)ccc2F)c1	-5.69
O=C(CN1CCOCC1)Nc1c(C(=O)C2CC2)oc2ccccc12	-6.8
Cc1ccc(S(=O)(=O)N(C)c2ccc(C(=O)N3CCN(Cc4ccc5c(c4)OCO5)CC3)cc2)cc1	-44.1
Cc1ccc(C)c(C(=O)CCC(=O)Nc2cccnc2)c1	7.26
O=[N+]([O-])c1ccc(C2=CSC3=NCCN23)cc1	-32.9
OCC1(CCOc2ccccc2)CCN(Cc2ccccc2C(F)(F)F)CC1	-34.2
CCOCc1cc(CN2CCC(CCC(=O)NC3CC3)CC2)ccc1OC	-62.1
O=C(CN1CCN(S(=O)(=O)c2ccc(Br)cc2)CC1)c1ccc(O)c(O)c1	-76.8
Cc1csc2ncnc(N3CCN(C(=O)Nc4ccc(OC(F)(F)F)cc4)CC3)c12	-68
CCCN1CCCC(C(=O)c2cc(C)c(OC)c(C)c2)C1 (stereo not drawn)	-3.65
COc1ccc(-n2c(-c3ccc(Cl)cc3)c[n+]3c2CCCCC3)cc1.[Br-]	-29.8
CCC1CCc2sc(C(=O)NCc3ccccn3)cc2C1 (stereo not drawn)	-3.79
CCCOC(=O)Nc1ccccc1C(N)=O	4.61
CC1CC(C)CN(CCCNC(=O)Cn2ncn3cccc3c2=O)C1 (stereo not drawn)	-3.29
Cc1ccc(-c2nc(C(F)(F)F)cc(=O)[nH]2)cc1	12.7
Cc1cc(C)nc(/N=C2\NC(=O)CC(C(=O)O)N2CCc2c[nH]c3ccccc23)n1 (stereo not drawn)	12.8
Cc1ccc(C(=O)NC2CCSC2=O)cc1 (stereo not drawn)	7.89
COC(=O)C1=C(C)N(c2ccc(C(=O)OC)cc2)C(=O)C1	22.3

Reference: PMC4336329 (PLoS ONE, 2015)
